# The whole screen tested about 5,500 compounds, of which about 2,000 (36%) were called active. About 18% were inconclusive and are not listed. This is one part of the list. A number with no mark means an inactive call. Cut-off read from the data, not from the text of the source: active = normalized growth mostly below about 0.91 (no sharp cut-off); inconclusive = no clear call, values can overlap the other calls; inactive = mostly above about 0.92.
# Test: chemical genetic growth profiling, strain panel (AID 1159580);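 note: tested at 20 µM; growth read once vehicle control cultures reached saturation at 30 °C; 1 = growth at the plate median or of vehicle wells; lower values mean less growth of the strain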
# Details: S. cerevisiae deletion strains, growth OD
# [1] = locus YAL040C, strain CLN3, active compounds read low
# [2] = locus YCL061C, strain MRC1 (second series), active compounds read low
# [3] = locus YDR363W, strain ESC2, active compounds read low
# [4] = locus YER002W, strain NOP16, active compounds read low
# [5] = locus YNL175C, strain NOP13, active compounds read low
# [6] = locus YNL197C, strain WHI3, active compounds read low
# [7] = locus YNL224C, strain SQS1, active compounds read low
# [8] = locus YOR083W, strain WHI5 (second series), active compounds read low
# [9] = locus YPL241C, strain CIN2, active compounds read low
# [10] = locus YGR078C, strain PAC10, active compounds read low
compound,measurement,setting,value
COc1cc(C(O)CO)ccc1OS(=O)(=O)O (stereo not drawn),normalized growth,[1],0.981
same,normalized growth,[2],1
same,normalized growth,[3],0.994
same,normalized growth,[4],0.991
same,normalized growth,"locus YGR229C, strain SMI1, active compounds read low",1.01
same,normalized growth,[5],0.998
same,normalized growth,[6],1
same,normalized growth,[7],1.01
same,normalized growth,"locus YNL322C, strain KRE1, active compounds read low",1.01
same,normalized growth,[8],1.05
same,normalized growth,[9],0.996
C1COC(NC(C2CC2)C2CC2)=N1,normalized growth,[1],1.01
same,normalized growth,[2],0.997
same,normalized growth,[3],1.01
same,normalized growth,[4],0.995
same,normalized growth,[10],0.997
same,normalized growth,"locus YMR307W, strain GAS1, active compounds read low",0.956
same,normalized growth,[5],1.01
same,normalized growth,[6],0.997
same,normalized growth,[7],0.999
same,normalized growth,[8],1.01
CSc1nc(N)c2ncn([C@@H]3O[C@H](COP(=O)(O)OP(=O)(O)OP(=O)(O)O)[C@H](O)C3O)c2n1 (stereo partly drawn),normalized growth,[1],0.978
same,normalized growth,"locus YDR150W, strain NUM1, active compounds read low",1.03
same,normalized growth,[4],0.998
same,normalized growth,[10],0.981
same,normalized growth,"locus YMR263W, strain SAP30, active compounds read low",1
same,normalized growth,"locus YNL153C, strain GIM3, active compounds read low",1.01
same,normalized growth,[5],0.986
same,normalized growth,[6],0.979
same,normalized growth,[7],0.967
same,normalized growth,[8],1
same,normalized growth,[9],1.01
COc1cc(Br)cc(C=Nc2ccc(Sc3ccccc3)nc2Sc2ccccc2)c1O,normalized growth,"locus YAR019C, strain CDC15, active compounds read low",0.968
same,normalized growth,"locus YBL105C, strain PKC1, active compounds read low",0.976
same,normalized growth,"locus YBR135W, strain CKS1, active compounds read low",0.96
same,normalized growth,"locus YBR136W, strain MEC1, active compounds read low",0.973
same,normalized growth,"locus YBR160W, strain CDC28, active compounds read low",0.965
same,normalized growth,"locus YDL017W, strain CDC7, active compounds read low",0.969
same,normalized growth,"locus YDL028C, strain MPS1, active compounds read low",0.962
same,normalized growth,"locus YDL101C, strain DUN1, active compounds read low",0.969
same,normalized growth,"locus YDL108W, strain KIN28, active compounds read low",0.958
same,normalized growth,"locus YDL132W, strain cdc53, active compounds read low",0.949
same,normalized growth,"locus YDL214C, strain PRR2, active compounds read low",0.838
same,normalized growth,"locus YDR052C, strain DBF4, active compounds read low",0.976
same,normalized growth,"locus YDR054C, strain cdc34, active compounds read low",0.957
same,normalized growth,"locus YDR226W, strain ADK1, active compounds read low",0.964
same,normalized growth,"locus YDR477W, strain SNF1, active compounds read low",0.812
same,normalized growth,"locus YER123W, strain YCK3, active compounds read low",0.831
same,normalized growth,"locus YER133W, strain GLC7, active compounds read low",0.843
same,normalized growth,"locus YFL009W, strain cdc4, active compounds read low",0.955
same,normalized growth,"locus YFL029C, strain CAK1, active compounds read low",0.966
same,normalized growth,"locus YFR003C, strain YPI1, active compounds read low",0.967
same,normalized growth,"locus YFR019W, strain FAB1, active compounds read low",0.969
same,normalized growth,"locus YFR028C, strain CDC14, active compounds read low",0.955
same,normalized growth,"locus YGR040W, strain KSS1, active compounds read low",0.857
same,normalized growth,"locus YGR052W, strain FMP48, active compounds read low",0.782
same,normalized growth,"locus YGR092W, strain DBF2, active compounds read low",0.523
same,normalized growth,"locus YHR030C, strain SLT2, active compounds read low",0.489 (active)
same,normalized growth,"locus YHR079C, strain IRE1, active compounds read low",0.703
same,normalized growth,"locus YHR082C, strain KSP1, active compounds read low",0.845
same,normalized growth,"locus YHR205W, strain SCH9, active compounds read low",0.696
same,normalized growth,"locus YIL147C, strain SLN1, active compounds read low",0.964
same,normalized growth,"locus YJL095W, strain BCK1, active compounds read low",0.638
same,normalized growth,"locus YJL128C, strain PBS2, active compounds read low",0.918
same,normalized growth,"locus YJL157C, strain FAR1, active compounds read low",0.848
same,normalized growth,"locus YJR016C, strain ILV3, active compounds read low",0.974
same,normalized growth,"locus YJR066W, strain TOR1 (second series), active compounds read low",0.848
same,normalized growth,"locus YJR066W, strain TOR1, active compounds read low",0.636
same,normalized growth,"locus YKL048C, strain ELM1, active compounds read low",0.935
same,normalized growth,"locus YKL067W, strain YNK1, active compounds read low",0.808
same,normalized growth,"locus YKL101W, strain HSL1, active compounds read low",0.861
same,normalized growth,"locus YKL193C, strain SDS22, active compounds read low",0.962
same,normalized growth,"locus YKL203C, strain TOR2, active compounds read low",0.91
same,normalized growth,"locus YLR113W, strain HOG1, active compounds read low",0.746 (active)
same,normalized growth,"locus YLR133W, strain CKI1, active compounds read low",0.846
same,normalized growth,"locus YLR403W, strain SFP1, active compounds read low",0.772
same,normalized growth,"locus YML070W, strain DAK1, active compounds read low",0.888
same,normalized growth,"locus YMR001C, strain CDC5, active compounds read low",0.951
same,normalized growth,"locus YMR205C, strain PFK2 (second series), active compounds read low",0.843
same,normalized growth,"locus YMR277W, strain FCP1, active compounds read low",0.959
same,normalized growth,"locus YNL006W, strain LST8, active compounds read low",0.971
same,normalized growth,"locus YNL020C, strain ARK1, active compounds read low",0.82
same,normalized growth,"locus YNL161W, strain CBK1, active compounds read low",0.972
same,normalized growth,"locus YNL183C, strain NPR1, active compounds read low",0.72
same,normalized growth,"locus YNL207W, strain RIO2, active compounds read low",0.961
same,normalized growth,"locus YNL222W, strain SSU72, active compounds read low",0.962
same,normalized growth,"locus YNL307C, strain MCK1 (second series), active compounds read low",0.766
same,normalized growth,"locus YOL078W, strain AVO1, active compounds read low",0.963
same,normalized growth,"locus YOL136C, strain PFK27, active compounds read low",0.893
same,normalized growth,"locus YOR061W, strain CKA2, active compounds read low",0.824
same,normalized growth,"locus YOR119C, strain RIO1, active compounds read low",0.838
same,normalized growth,"locus YOR231W, strain MKK1, active compounds read low",0.766
same,normalized growth,"locus YOR329C, strain SCD5, active compounds read low",0.967
same,normalized growth,"locus YPL031C, strain PHO85, active compounds read low",0.827
same,normalized growth,"locus YPL153C, strain RAD53, active compounds read low",0.808
same,normalized growth,"locus YPL204W, strain HRR25, active compounds read low",0.801
same,normalized growth,"locus YPL209C, strain IPL1, active compounds read low",0.968
same,normalized growth,"locus YPL256C, strain CLN2, active compounds read low",0.794 (active)
same,normalized growth,"locus YPR025C, strain CCL1, active compounds read low",0.962
same,normalized growth,"locus YPR106W, strain ISR1, active compounds read low",0.957
same,normalized growth,"locus YPR111W, strain DBF20, active compounds read low",0.939
same,normalized growth,"strain NNK1, active compounds read low",0.97
same,normalized growth,"strain TSCII, active compounds read low",0.964

# — PubChem BioAssay AID1159580 (chemical genetic matrix, 2015)
